# Source: PubChem BioAssay (several laboratories)
# SKKanGAS inh – inhibitors of SKKanGAS S. pyogenes growth in kanamycin (SK-promoter or general growth effect) | BacTiter-Glo, 6 h | inhibition, % at 7.5 µM | actives 1.3% (n = 300,000);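 active = mean replicate score, as percent of positive control median, at least 50; inconclusive = mean below 50 but one replicate at or above 50; inactive = mean and every replicate below 50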;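 also: strain carries kanamycin resistance gene driven by streptokinase promoter and grows in 40 µg/ml kanamycin; loss of luminescence reflects streptokinase promoter inhibition or plain growth inhibition; 0% = median of DMSO wells and 100% = positive control at its reference dose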
# TIM10 inh – inhibits growth of TIM10 yeast strain. S. cerevisiae TIM10 strain growth, BacTiter-Glo luminescence, 24 h. inhibition, % at 10 µM. actives 1.4% (n = 330,000);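 active = inhibition of 40% or more at the single tested concentration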;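 also: wild-type TIM10 isogenic control strain grown at permissive 25 °C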
# tim10-1 inh – growth inhibitors of tim10-1 mutant yeast; S. cerevisiae tim10-1 ts strain growth, BacTiter-Glo, 24 h; inhibition, % at 20 µM; actives 2.2% (n = 330,000); AID 463190;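 active = inhibition of at least 40%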;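 also: mutant grown at 25 °C; 0% = DMSO wells with yeast and 100% = wells holding no yeast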
# PfHsp90 yeast 2 – inhibits growth of yeast expressing Plasmodium falciparum Hsp90 | S. cerevisiae expressing PfHsp90, BacTiter-Glo ATP, 48 h; yeast lacking PDR1 and PDR3 efflux regulators | inhibition, % at 9.4 µM | actives 0.32% (n = 310,000);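 active = every replicate shows inhibition above about 80%, whatever the replicate mean, limit read from the data; inconclusive = mean inhibition reaches the set limit but some replicate falls short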;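 also: 0% = DMSO neutral controls and 100% = 20 µM radicicol positive controls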
# NALP3 yeast inh – blocks the NALP3 inflammasome reconstituted in yeast; AID 2825; actives 0.39% (n = 330,000); inhibition, % at 10 µM; Yeast reconstituted NLRP3/ASC/caspase-1, beta-gal luminescence, 24 h;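 active = inhibition of 50% or more; inactive = inhibition below 50%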;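 also: plate controls were induced DMSO wells for no effect and uninduced yeast grown without galactose for full effect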
# tim23-1 inh – growth inhibitors of tim23-1 mutant yeast. S. cerevisiae tim23-1 growth, BacTiter-Glo luminescence, 24 h. inhibition, % at 20 µM. actives 1.3% (n = 330,000);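 active = growth inhibition of the mutant yeast at or above 50%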;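 also: temperature-sensitive mutant grown at 25 °C; plate controls were DMSO-treated mutant yeast for no effect and medium wells lacking yeast for full effect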
# tim23-1 confirm – confirmation of tim23-1 mutant yeast growth inhibitors | S. cerevisiae tim23-1 growth, BacTiter-Glo luminescence, 24 h | inhibition, % at 20 µM | shares compounds with tim23-1 inh | actives 83% (n = 4,400);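 active = inhibition above about 39% in either of two replicate wells at 20 µM, limit read from the data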;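 also: temperature-sensitive tim23-1 mutant grown at 25 °C; 0% = DMSO wells with yeast and 100% = medium wells without yeast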
# * marks the source's active call; other numbers are inactive results; ? = inconclusive; nt = no result given. An excerpt weighted towards active compounds, which were near 4.6% of everything screened.
SMILES,SKKanGAS inh,TIM10 inh,tim10-1 inh,PfHsp90 yeast 2,NALP3 yeast inh,tim23-1 inh,tim23-1 confirm
O=C(Nc1nc2ccccc2[nH]1)c1ccc(OC(F)F)cc1,nt,24.5,-15.9,19.6,27.2,63.4*,59.1*
Cc1ccc(-c2cc(-c3ccc(C)o3)nc(N)c2C#N)cc1,5.7,7.0,21.2,9.7,10.5,22.7,nt
O=c1[nH]cnc2scc(C3COc4ccccc4O3)c12 (stereo unspecified),8.7,15.4,29.9,41.6,6.2,-10.3,nt
O=C(Oc1ccc(C(=S)N2CCOCC2)cc1)c1ccc([N+](=O)[O-])cc1[N+](=O)[O-],-1.6,4.4,34.9,-7.6,5.8,34.5,nt
O=C(O)C1CCCCC1C(=O)Nc1cccc(Br)c1 (stereo unspecified),nt,-9.1,-14.4,12.4,8.0,9.8,nt
Nc1nc2c(s1)CCc1c-2cnn1-c1ccccc1,12.1,29.9,21.1,-24.0,34.6,62.3*,61.4*
COc1cc(/C=C2\OC(=O)c3c(OC)cccc32)ccc1O,13.5,27.7,35.1,43.4,30.7,53.3*,48.1*
COc1cc(OC)cc(-c2cc3ccc(OC)cc3cn2)c1,nt,13.3,25.7,22.6,27.3,51.2*,54.5*
N#C/C(=C\c1cccs1)C(=O)c1ccccc1Cl,0.8,18.9,16.4,nt,7.8,62.0*,56.6*
O=C(Cc1cnc2ncnn2c1)N1CCc2c([nH]c3ccccc23)C1c1ccccn1 (stereo unspecified),-4.2,-10.8,-2.8,-17.0,12.9,58.9*,3.0
Cc1ccc(-c2csc3ncnc(N4CCN(C(=O)c5ccco5)CC4)c23)cc1,nt,31.1,29.4,11.9,18.2,51.3*,42.5*
CC(C)c1ccc(/C=C/C(=O)NC(=S)NN2CCOCC2)cc1,nt,26.8,29.4,4.8,10.4,54.3*,36.3
O=C(N/C(=C\c1ccc(Br)cc1)C(=O)N1CCCC1)c1cccs1,11.0,30.4,32.5,-48.2,3.4,23.9,nt
O=C(N/N=C/c1ccc(Br)s1)c1cccs1,15.1,35.0,18.9,-10.6,23.5,56.6*,62.8*
O=C(Nc1nccs1)c1ccc(Br)cc1,-2.3,-10.2,-20.6,9.3,35.7,56.4*,33.8
NC(=O)c1c(NC(=O)c2ccccc2F)sc2c1CCCC2,7.0,21.8,28.7,-27.2,37.4,54.2*,49.0*
CC(C)CCN(C(=S)Nc1cccc(C(F)(F)F)c1)C(C)c1ccccn1 (stereo unspecified),4.5,37.0,33.4,-3.3,14.7,54.1*,54.1*
CNc1nc(Cl)nc(NC(C)(C)C)n1,-9.8,0.6,-1.1,-24.8,-5.9,-4.7,nt
C=C(C)C(O)Cc1c(OC)ccc(C(=O)/C=C/c2ccc(O)cc2)c1O (stereo unspecified),nt,30.1,23.6,13.8,37.1,54.1*,42.0*
Cc1ccc(NC(=O)c2ccc3c(c2)OCCO3)cc1C,3.0,33.0,14.9,14.0,44.3,63.6*,62.6*
COc1cc2c(cc1OC)C(Nc1ccccc1)=NC(C)(C)C2,-1.6,-16.8,3.8,9.3,-1.1,-4.0,nt
CCCc1ccc(S(=O)(=O)N/N=C(/C)c2ccc3c(c2)OCO3)cc1,17.5,14.2,35.3,-16.7,20.2,52.8*,48.0*
CC(C)=CCc1c(O)cc2c(=O)c3ccc(O)cc3oc2c1O,15.5,29.8,18.4,-22.5,44.9,45.6,nt
COc1ccccc1CNC(=O)c1ccc(NC(=O)CC2SC(N3CCCC3)=NC2=O)cc1 (stereo unspecified),nt,-5.6,9.2,-9.1,-0.2,-9.1,nt
C=C1c2cccc(OC)c2O[C@H](C(=O)OCC)[C@@H]1CC(CC)CCCC (stereo partly specified),nt,15.6,27.4,-15.4,nt,51.0*,36.0
SMILES,SKKanGAS inh,TIM10 inh,tim10-1 inh,PfHsp90 yeast 2,NALP3 yeast inh,tim23-1 inh,tim23-1 confirm
O=C(Nc1nccs1)c1ccc(Br)s1,0.5,30.9,33.3,-7.5,49.8,63.7*,52.1*
CCc1c(O)cc(=O)n(-c2ccccc2)c1-c1ccccc1,5.4,26.9,21.2,22.2,8.9,23.9,nt
O=C(N/N=C/c1ccc(Br)s1)c1c[nH]c2ccccc12,2.4,1.6,-13.9,32.1,0.8,54.6*,45.6*
CCC/C(=N/NC(=O)c1ccccc1Cl)c1ccccc1,3.8,-6.9,-7.8,-35.5,9.7,14.1,nt
O=C(CNC(=O)c1ccc2c(c1)OCCO2)N/N=C/c1ccc([N+](=O)[O-])cc1,5.1,-9.0,-16.6,-2.6,23.9,-17.4,nt
CC1Cc2ccccc2N1C(=O)CN1C(=O)NC(C)(CCc2ccccc2)C1=O (stereo unspecified),-1.5,-24.0,-0.2,3.8,-4.1,0.9,nt
Cc1cccc(NC(=S)NNC(=O)c2ccc3c(c2)OCO3)c1,5.0,7.9,16.5,39.1,4.9,23.0,nt
Cc1ccc(C(C)NC(=S)NC2CCCCC2)cc1C (stereo unspecified),3.5,32.0,33.4,14.1,31.2,55.2*,22.4
COc1cc(/C=C/C(=O)c2ccc(C)cc2)ccc1OCC#N,-2.8,33.2,27.7,3.2,25.3,44.7,nt
CCOc1ccc(C(C(=O)NC2CCCC2)N(C(=O)c2snc(C(N)=O)c2N)c2cccc(O)c2)cc1 (stereo unspecified),-1.2,-2.2,12.2,32.2,4.8,15.6,nt
COc1ccccc1C(=O)Oc1ccc(C(C)(C)C)cc1,22.6,20.5,14.7,5.9,17.6,23.2,nt
CCc1ccc(C(=O)CN2C(=O)NC3(CCOc4ccccc43)C2=O)s1 (stereo unspecified),nt,-8.2,-27.4,8.7,6.2,9.5,nt
COc1ccc(/C=C/C2=CCN(Cc3ccc(OC)cc3)CC2)cc1,-2.7,-3.4,-1.0,28.3,20.4,4.8,nt
COC(=O)[C@]1(C)CCC[C@@]2(C)C3CC[C@@]4(C)C[C@]3(CCC21)CC4=NO (stereo partly specified),nt,23.6,18.5,20.8,26.3,51.8*,46.1*
Cc1ccccc1NC(=O)C(=Cc1ccc(C(=O)O)cc1)C(=O)Nc1ccccc1C,3.9,nt,nt,17.6,nt,nt,nt
COc1cccc(NC(=O)c2cc3cccc(OC)c3o/c2=N\O)c1,-7.3,10.6,15.5,nt,1.1,57.5*,47.1*
CCCCCC[N+](C)(C)CCSSCC[N+](C)(C)CCCCCC,3.9,4.4,-7.3,11.2,18.3,-1.6,nt
O=C(CN1C(=O)C(=O)N(CCC2=CCCCC2)C1=O)c1c[nH]c2ccccc12,nt,39.5,13.4,-0.9,5.7,60.0*,38.8*
CCn1c(=O)c(C(=O)NCCCc2ccccc2)c(O)c2ccccc21,4.6,-14.7,-36.0,10.8,14.6,-0.1,nt
CCn1c2ccccc2c2nc3cc(OC)c(OC)cc3nc21,-7.7,29.9,29.7,nt,29.4,42.1,nt
O=C(NC(=S)Nc1cccc(Cl)c1N1CCCCC1)c1ccco1,36.3,34.2,38.1,-7.3,-1.9,50.8*,28.6
